Screens deposited in PubChem BioAssay by The Scripps Research Institute Molecular Screening Center.
The list is not random: actives were taken first. Their share in the collection is about 3.5%.
TEAD-YAP block: TEAD-YAP interaction inhibition | HEK-TIYL cells, TEAD-Gal4/YAP UAS-luciferase luminescence | AID 1259422 | inhibition, % at 9.12 µM | actives 1.4% (n = 640,000); in the data active means inhibition above about 32%;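 further: 0% = median of test compound wells and 100% = reference inhibitor wells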
MITF primary: blocks human microphthalmia-associated transcription factor; O75030; AlphaScreen MITF homodimerization, bead proximity signal; inhibition, % at 2.6 µM; actives 0.91% (n = 650,000); AID 1259374; in the data active means inhibition above about 50%;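 further: 0% = vehicle wells with protein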
FBW7 act: activators of human E3 ligase FBW7; AID 1259310; normalized activity (activation), % at 26.1 µM; Q969H0; AlphaScreen FBW7–phospho-cyclin E peptide binding, activator screen; actives 0.13% (n = 650,000); in the data active means normalized activity above about 1.9%;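 further: purified mutant Fbw7 with reduced substrate affinity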
Target sequence (Q969H0 whole entry, looked up): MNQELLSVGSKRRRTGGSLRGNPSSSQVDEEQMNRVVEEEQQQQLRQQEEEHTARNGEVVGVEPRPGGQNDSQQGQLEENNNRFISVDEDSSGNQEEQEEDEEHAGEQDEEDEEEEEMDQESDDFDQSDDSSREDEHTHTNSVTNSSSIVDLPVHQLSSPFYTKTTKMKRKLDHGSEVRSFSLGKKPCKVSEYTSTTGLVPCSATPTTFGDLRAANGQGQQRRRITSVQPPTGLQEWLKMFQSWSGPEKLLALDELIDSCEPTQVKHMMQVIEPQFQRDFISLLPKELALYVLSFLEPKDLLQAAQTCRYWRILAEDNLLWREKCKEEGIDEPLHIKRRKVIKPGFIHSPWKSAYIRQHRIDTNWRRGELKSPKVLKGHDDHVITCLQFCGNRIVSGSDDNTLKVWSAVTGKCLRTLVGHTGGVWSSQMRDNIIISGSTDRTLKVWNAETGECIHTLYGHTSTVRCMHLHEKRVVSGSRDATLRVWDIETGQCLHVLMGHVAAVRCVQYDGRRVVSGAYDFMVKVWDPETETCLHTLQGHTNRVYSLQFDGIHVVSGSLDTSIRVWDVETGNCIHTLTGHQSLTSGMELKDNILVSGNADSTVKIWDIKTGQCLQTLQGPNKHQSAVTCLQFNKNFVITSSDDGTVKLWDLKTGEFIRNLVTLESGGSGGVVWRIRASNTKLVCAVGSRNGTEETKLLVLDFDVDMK
GPR151 ag: activators of human GPR151; PathHunter beta-arrestin GPR151 cells, luminescence; activation, % at 11.2 µM; actives 1% (n = 650,000); AID 1508602; in the data active means activation above about 4.9%;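 further: 0% = median of compound wells and 100% = cells with positive control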
Active calls of the source: *.

SMILES	TEAD-YAP block	MITF primary	FBW7 act	GPR151 ag
COc1ccc(OC/C(O)=C(\C#N)c2nc3ccccc3[nH]2)cc1	-0.3	7.4	-0.6	0.5
CCOc1ccccc1NC(=O)Cn1cnc2c(cnn2-c2ccccc2C)c1=O	15.0	-0.2	-0.1	0.3
C=CCN=C1NN=C(c2cc(C)n(CCOC)c2C)CS1	94.5*	4.8	-0.1	-6.6
O=[N+]([O-])c1ccc(O)c(/C=N/Nc2ccc(Cl)nn2)c1	46.4*	-11.1	-0.1	0.5
Cc1ccc2c(c1)C(=Nc1ccc(I)cc1)C(=O)N2	-8.5	20.9	2.1*	-0.8
CCOc1ccccc1C(=O)N/N=C/c1cccc(OC)c1O	-2.2	12.8	0.3	-1.6
CCN(CC)CCNC1=C(Cl)C(=O)c2ccccc2C1=O	46.3*	1.9	-0.2	-2.4
COc1ccccc1CNc1nc(C)nc2sc(C)c(C)c12	46.0*	0.5	-0.1	1.9
CC(=O)Nc1ccc(CN2CCc3c([nH]c4ccccc34)C2c2ccccn2)s1 (stereo unspecified)	34.1*	3.3	-0.2	1.1
COCCNC(=S)NNC(=O)CSCc1ccccc1Br	0.7	21.1	2.8*	1.5
COc1ccc(N2CC(O)(c3ccc(OC)cc3)[N+]3=C2CCCCC3)cc1 (stereo unspecified)	0.3	1.9	-0.1	-0.5
O=C(c1ccc(Oc2ccccc2)cc1)c1coc2ccc(O)cc12	55.3*	-4.5	-0.1	-3.8
CCCCOC(=O)c1cccc(NC(=O)COc2ccc(Cl)cc2Cl)c1	57.4*	-4.1	0.1	1.0
COc1ccc(OCC(=O)Nc2cc(-c3nc4cc(C(C)C)ccc4o3)ccc2Cl)cc1	70.0*	-6.6	-0.1	0.0
CCOC(=O)C1(CC2CCCCO2)CCN(C(=O)c2cc3c(nc2Cl)CCC3)CC1 (stereo unspecified)	2.0	0.1	0.1	-0.2
Cc1cc(-c2ccccc2)n(-c2cc(Nc3cccc(F)c3)ncn2)n1	-9.6	1.3	0.0	2.0
COc1ccc(/C=N/Nc2ncnc3nc[nH]c23)c(OC)c1	37.6*	8.7	-0.2	-3.3
CN(Cc1ccccc1)S(=O)(=O)c1cc(C(=O)Nc2ccc(Oc3ccccc3)cc2)ccc1F	61.4*	27.5	0.1	0.0
COc1ccc(C(=O)N/N=C/c2cc(OC)ccc2O)cc1	-2.0	26.1	0.0	0.7
Cc1cc(C)nc(SCC(=O)Nc2ccc(N3CCOCC3)c(Cl)c2)n1	31.9*	-3.8	-0.1	2.9
O=C(N/N=C/c1ccc(O)c(O)c1O)C1COc2ccccc2O1 (stereo unspecified)	-2.5	55.3*	-1.2	-0.3
O=C(/C=C/c1ccc(Cl)cc1Cl)Nc1ccccc1F	46.8*	4.5	0.0	-1.4
COc1cc(Nc2nc(NCc3ccc4c(c3)OCO4)nc3c2ncn3Cc2ccc(C(F)(F)F)cc2)cc(OC)c1OC	-4.4	-2.9	0.0	-1.1
COc1ccc(C(=O)Nc2cc(Cl)ccc2O)cc1Cl	3.6	19.3	0.1	-0.2
COc1cc2nc(CN3CCN(c4ccc(F)cc4)CC3)[nH]c(=O)c2cc1OC	2.7	-3.8	-0.1	3.5
SMILES	TEAD-YAP block	MITF primary	FBW7 act	GPR151 ag
CC(C)n1cnc2c(NC3CCN(Cc4ccccc4)CC3)nc(Nc3cnccn3)nc21	76.4*	11.8	-0.1	1.7
CCNC(=S)NNC(=O)c1cccc(S(=O)(=O)N2CCN(C(C)=O)CC2)c1	-0.1	10.2	-0.2	-1.4
Cc1[nH]c2ccccc2c1/C=N/NC(=O)c1ccccc1O	-9.6	14.8	0.1	0.1
FC(F)(F)c1ccc(Cn2cnc3c(NCCN4CCOCC4)nc(N4CCN(c5ccccn5)CC4)nc32)cc1	8.7	8.7	0.1	1.6
COc1cc(Nc2nc(C)cc(Nc3ccc(N4CCOCC4)cc3)n2)cc(OC)c1OC	69.9*	6.8	-0.2	0.1
COC(=O)c1c(-c2ccc(C)c(C)c2)csc1NC(=O)CCCC(=O)O	33.4*	-8.1	0.0	0.2
O=C(NCCc1ccccc1)c1ccc(Cl)cc1	64.1*	17.8	0.1	-5.7
COc1cc(-c2cnn3ccc(NCCO)nc23)ccc1O	1.3	-21.6	0.0	-0.9
Cc1sc2nc(SCC#N)[nH]c(=O)c2c1C	46.2*	0.6	0.6	0.2
CC1Cc2ccccc2N1C(=O)CN1CCc2ccccc2C1 (stereo unspecified)	12.0	16.9	0.5	-2.0
CCOC(=O)CSC1=C(C#N)C(c2ccco2)CC(=O)N1 (stereo unspecified)	55.4*	0.9	-0.1	-0.1
COc1cc(/C=C2/NC(=O)N(Cc3ccccc3F)C2=O)cc(Cl)c1OC	-2.6	7.7	0.1	0.6
COc1ccc2cc3c(N)nn(C(=O)c4ccco4)c3nc2c1	59.3*	-0.1	0.1	1.3
N#CC1=C(N)C(C#N)(C#N)C(c2ccccc2)C2CCCC=C12 (stereo unspecified)	6.7	9.7	1.9*	1.5
CCC1CCCCN1C(=O)c1nn(-c2ccccc2OC)c(=O)c2ccccc12 (stereo unspecified)	-3.4	-7.3	0.0	2.2
N=C1/C(=C/c2cn(Cc3ccc4c(c3)OCO4)c3ccccc23)C(=O)N=C2SC=CN12	12.4	7.4	0.0	2.1
CC(=O)Nc1ccc(Nc2nc(Nc3ccccc3)nc3c2ncn3-c2ccccc2)cc1	45.8*	1.6	0.1	3.1
CCOc1ccc(CSC2=NCCN2)cc1[N+](=O)[O-]	-4.8	9.7	-0.7	0.0
FC(F)(F)c1ccc(Cn2cnc3c(Nc4ccc(N5CCOCC5)cc4)nc(-c4ccc(N5CCOCC5)nc4)nc32)cc1	4.6	18.3	0.4	-1.6
COc1cc(N)c(-c2nc3ccccc3[nH]2)cc1OC	45.9*	16.4	0.8	-6.8
CCOc1ccc(C2=NC(c3ccc(F)c(Br)c3)NC(c3cc(Cl)ccc3O)C2)cc1 (stereo unspecified)	-5.0	-3.1	-0.2	0.8
Cc1cc2c(NC3CCCN(C(=O)C(O)c4ccc(Cl)cc4)C3)cccc2nn1 (stereo unspecified)	6.0	55.8*	-1.5	-0.2
O=S(=O)(NCCCN1CCOCC1)c1cccc2nsnc12	-1.3	9.9	-0.1	0.0
C(=N\Nc1ccc2ccccc2n1)/c1ccc2c(c1)OCCO2	79.9*	2.7	-0.1	-1.5
O=C(c1cc(-c2ccc3c(c2)OCO3)on1)N1CCCC1	41.1*	-14.2	-0.1	-2.1
SMILES	TEAD-YAP block	MITF primary	FBW7 act	GPR151 ag
Cc1cc(C)nc(SCc2cc(=O)c(OC(=O)c3cccc(Br)c3)co2)n1	2.8	-1.4	-0.2	-0.2
O=C1c2cccc3cccc(c23)C(=O)N1c1ccc(F)cc1F	-0.7	-14.0	0.0	0.4
CCn1c(COc2cccc(C)c2)nnc1SCC(=O)Nc1nc(C)cs1	-4.4	11.6	0.1	0.1
COc1ccccc1NC(=O)c1cnc(N2CCN(c3ncccn3)CC2)c2ccccc12	60.3*	11.4	0.2	1.1
CC(C)[C@H](O)C(=O)N1CCN(c2ccc3[nH]ncc3c2)CC1	0.2	24.4	-0.1	-0.6
CC1(CC(=O)N/N=C/c2cccc(Br)c2)OCCO1	-9.7	1.6	-0.3	-1.0
COc1cc(C(c2cc(Cl)c3cccnc3c2O)N2CCCC2)cc(OC)c1OC (stereo unspecified)	15.6	36.6	-0.9	1.2
Nc1nc2ccccc2n1C(=O)c1ccccc1	52.3*	2.4	-0.3	-8.0
COC(=O)[C@@H](NC1CCN(c2nc(C)c3ccc(OC)cc3n2)CC1)c1ccccc1	-2.5	14.9	0.1	-0.2
